In all, about 5,500 compounds went through this assay and about 2,000 (36%) were called active. Not shown: some 18% with an inconclusive outcome. Cut-off read from the data, not from the text of the source: active = normalized growth mostly below about 0.91 (no sharp cut-off); inconclusive = no clear call, values can overlap the other calls; inactive = mostly above about 0.92. The list shows a part of the results.
Experiment: chemical genetic growth profiling, strain panel (AID 1159580);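 note: tested at 20 µM; growth read once vehicle control cultures reached saturation at 30 °C; 1 = growth at the plate median or of vehicle wells; lower values mean less growth of the strain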
Details: growth OD
[1] = S. cerevisiae deletion strains, locus YAL013W, strain DEP1, active compounds read low
[2] = S. cerevisiae deletion strains, locus YBR229C, strain ROT2, active compounds read low
[3] = S. cerevisiae deletion strains, locus YDL101C, strain DUN1, active compounds read low
[4] = S. cerevisiae deletion strains, locus YDR150W, strain NUM1, active compounds read low
[5] = S. cerevisiae deletion strains, locus YEL061C, strain CIN8, active compounds read low
[6] = S. cerevisiae deletion strains, locus YGR078C, strain PAC10, active compounds read low
[7] = S. cerevisiae deletion strains, locus YHR030C, strain SLT2, active compounds read low
[8] = S. cerevisiae deletion strains, locus YHR087W, strain rtc3, active compounds read low
[9] = S. cerevisiae deletion strains, locus YJR043C, strain POL32, active compounds read low
[10] = S. cerevisiae deletion strains, locus YJR075W, strain HOC1, active compounds read low
[11] = S. cerevisiae deletion strains, locus YLR039C, strain RIC1, active compounds read low
[12] = S. cerevisiae deletion strains, locus YLR058C, strain SHM2 (second series), active compounds read low
[13] = S. cerevisiae deletion strains, locus YLR085C, strain ARP6, active compounds read low
[14] = S. cerevisiae deletion strains, locus YLR262C, strain YPT6, active compounds read low
[15] = S. cerevisiae deletion strains, locus YML094W, strain GIM5, active compounds read low
[16] = S. cerevisiae deletion strains, locus YMR219W, strain ESC1, active compounds read low
[17] = S. cerevisiae deletion strains, locus YMR263W, strain SAP30, active compounds read low
[18] = S. cerevisiae deletion strains, locus YNL153C, strain GIM3, active compounds read low
[19] = S. cerevisiae deletion strains, locus YNL298W, strain CLA4 (second series), active compounds read low
[20] = S. cerevisiae deletion strains, locus YNL322C, strain KRE1, active compounds read low
[21] = S. cerevisiae deletion strains, locus YNR030W, strain Alg12, active compounds read low
[22] = S. cerevisiae deletion strains, locus YPL055C, strain LGE1, active compounds read low
[23] = S. cerevisiae deletion strains, locus YPL241C, strain CIN2, active compounds read low
[24] = S. cerevisiae deletion strains, locus YPR135W, strain CTF4, active compounds read low

Measured: normalized growth

O=C(NC(=S)NCc1ccncc1)c1ccccc1
inactive: [1] 1.02 | [2] 1.01 | [3] 1.01 | [4] 0.983 | [5] 1 | [6] 1.01 | [7] 1.05 | [8] 1 | S. cerevisiae deletion strains, locus YJL187C, strain SWE1, active compounds read low 0.973 | [9] 0.997 | [10] 1.03 | S. cerevisiae deletion strains, locus YKL190W, strain CNB1, active compounds read low 1.01 | [11] 0.928 | [12] 1 | [13] 0.969 | [14] 0.978 | [15] 1.01 | [16] 1 | [17] 1 | S. cerevisiae deletion strains, locus YNL128W, strain TEP1, active compounds read low 1.01 | [18] 1 | [19] 1.04 | [20] 1 | [21] 1.02 | [22] 1 | [23] 1.02 | [24] 0.929 | S. cerevisiae strains, strain wild type, active compounds read low 1.01

O=C(NC(=S)Nc1ccccn1)c1ccccc1
active: [5] 0.783 | [7] 0.401 | [11] 0.573 | [13] 0.428 | [14] 0.788 | [15] 0.777 | S. cerevisiae deletion strains, locus YMR307W, strain GAS1, active compounds read low 0.476 | [19] 0.67 | [21] 0.8 | S. cerevisiae deletion strains, locus YOL006C, strain TOP1, active compounds read low 0.213 | [22] 0.825 | [23] 0.807 | [24] 0.552
inactive: [1] 0.962 | [2] 0.948 | [3] 0.942 | S. cerevisiae deletion strains, locus YDL134C, strain PPH21, active compounds read low 0.977 | [4] 0.956 | [6] 0.962 | [8] 1 | [9] 0.955 | [10] 0.988 | [12] 0.976 | [16] 0.964 | [17] 0.993 | [18] 0.933 | [20] 1

Reference: PubChem BioAssay AID1159580 (chemical genetic matrix, 2015)
